Experimental data as given in PubChem BioAssay AID2061304 (National Center for Advancing Translational Sciences (NCATS), 2025).
Results filed as inconclusive are left out. The source made the active and inactive calls. Calls follow the shape of the dose curve; as a rule, active = well fitted inhibition curve with a large enough effect; inconclusive = small, poorly fitted or top-dose-only effect; inactive = flat fitted curve, though single readings scatter. Square brackets hold non-standard residues; d marks the D form. Peptide text beside a SMILES is read from it. * marks the point of attachment. Dolaproine = CO[C@@H]([C@@H]1CCCN1)[C@@H](C)C(=O)O; Dil = CC[C@H](C)[C@H](NC)[C@@H](CC(=O)O)OC; NMe2Val = CC(C)[C@@H](C(=O)*)N(C)C; X1 = C[C@@H](N*)[C@@H](O)c1ccccc1; NMeV = CN[C@H](C(=O)O)C(C)C

Assay: Identification of antibody-drug conjugate (ADC) payloads which are substrates of ATP-binding cassette drug efflux transporters: ABCB1-HeLa-KB-8-5-11 cell line
Settings: KB-8-5-11 (P-gp overexpressing HeLa) viability, CellTiter-Glo, 48 h
From the text: Antibody-drug conjugates (ADCs) feature an antibody recognizing a specific protein joined to a potent toxic payload. Numerous antibody-drug conjugates have received FDA approval; however, clinical resistance arises. Resistance mechanisms include decreased expression or mutation of the antibody target, impaired payload release, or increased expression of ATP-binding cassette (ABC) efflux transporters associated with multidrug resistance. We therefore sought to characterize the interaction of ABC multidrug transporters with ADC payloads. We performed a high-throughput screen with 27 common ADC payloads using cells lines expressing ABC transporters P-glycoprotein (P-gp, encoded by ABCB1) or ABCG2 (encoded by ABCG2). Confirmatory assays were also performed using cells transfected to express P-gp, ABCG2, or MRP1 (encoded by ABCC1). Several commonly used ADC payloads were substrates of P-gp, including calicheamicin gamma1, monomethyl auristatin E, DM1, and DM4. All the pyrrolobenzodiazepines tested - SJG136, SGD-1882, SG2057, and SG3199 - were substrates of P-gp, ABCG2, and MRP1. […] These findings highlight the risk of transporter-mediated resistance with certain ADC payloads and underscore the importance of selecting payloads that evade ABC transporter recognition in future ADC development.
HEK-293 cells were transfected with empty vector (pcDNA) or vector containing the human ABCB1 (MDR-19), ABCG2 (R-5), or ABCC1 gene (MRP1) and were maintained in EMEM with 2 mg/mL G418 added to maintain transporter expression. The HeLa derivative KB-3-1 and the P-gp overexpressing KB-8-5-11 subline were maintained in DMEM; KB-8-5-11 additionally received 100 ng/mL colchicine. H460 parental cells were obtained from the Division of Cancer Treatment and Diagnosis Tumor Repository, National Cancer Institute at Frederick, MD and were cultured in RPMI. The ABCG2 expressing subline H460 MX20 was generated by selecting H460 cells in 20 nM mitoxantrone. Media in all cases was supplemented with 10% FBS and 1% penicillin-streptomycin. We explored 27 common ADC payloads, in two orthogonal, paired cell line sets-a drug selected and transfected set for each transporter--to identify substrates of the ABC transporters P-gp and ABCG2. Compounds were sourced from Levena Biopharma (San Diego, CA), Selleck Chem (Houston, TX), ChemieTek (Indianapolis, IN), or Microsource Discovery Systems (Gaylordsville, CT). Screening was performed as previously described. Briefly, cells were plated at a density of 500 cells/well in 1536 well plates with compounds added using a 1536-head pin tool (Kalypsys, San Diego CA). Cells were incubated with cytotoxic drugs and processed with CellTiter Glo reagent (Promega, Madison, WI) to determine viability after 48 hours. P-gp substrates were identified by comparing compound activity between paired sets of low-expressing (sensitive) and over-expressing (resistant) cell lines.

Compound | Potency
COc1cc2cc(C(=O)N3C[C@@H](CCl)c4c3cc(O)c3ccccc43)[nH]c2c(OC)c1OC | 1.3 nM (active)
COc1cc2cc(c1Cl)N(C)C(=O)C[C@H](OC(=O)C(C)C)[C@]1(C)O[C@H]1[C@H](C)[C@@H]1C[C@@](O)(NC(=O)O1)[C@H](OC)C=CC=C(C)C2 | 4.7 nM (active)
COc1cc2cc(c1Cl)N(C)C(=O)C[C@H](OC(=O)[C@H](C)N(C)C(=O)CCS)[C@]1(C)OC1[C@H](C)C1C[C@@](O)(NC(=O)O1)[C@H](OC)/C=C/C=C(\C)C2 (some centres not stated) | 106 nM (active)
COc1cc2cc(c1Cl)N(C)C(=O)C[C@H](OC(=O)[C@H](C)N(C)C(=O)CCC(C)(C)S)[C@]1(C)OC1[C@H](C)C1C[C@@](O)(NC(=O)O1)[C@H](OC)/C=C/C=C(\C)C2 (some centres not stated) | 26.5 nM (active)
CC[C@H](C)[C@H](NC(=O)[C@H]1CCCCN1C)C(=O)N(C)[C@H](C[C@@H](OC(C)=O)c1nc(C(=O)O)cs1)C(C)C | 4200 nM (active)
COc1cccc2c1C(=O)c1c(O)c3c(c(O)c1C2=O)C[C@@](O)(C(=O)CO)CC3OC1CC(N2CCOC(OC)C2)C(O)C(C)O1 (some centres not stated) | 13.3 nM (active)
CC[C@H](C)[C@@H]([C@@H](CC(=O)N1CCC[C@H]1[C@H](OC)[C@@H](C)C(=O)N[C@@H](Cc1ccccc1)C(=O)O)OC)N(C)C(=O)[C@@H](NC(=O)[C@H](C(C)C)N(C)C)C(C)C (NMe2Val-V[Dil][Dolaproine]F-OH) | 265 nM (active)
CC[C@H](C)[C@@H]1NC(=O)CNC(=O)[C@H]2Cc3c([nH]c4cc(O)ccc34)S(=O)C[C@H](NC(=O)CNC1=O)C(=O)N[C@@H](CC(N)=O)C(=O)N1C[C@H](O)C[C@H]1C(=O)N[C@@H]([C@@H](C)[C@@H](O)CO)C(=O)N2 (some centres not stated) | 4720 nM (active)
CC[C@H](C)[C@@H]([C@@H](CC(=O)N1CCC[C@H]1[C@H](OC)[C@@H](C)C(=O)N[C@H](C)[C@@H](O)c1ccccc1)OC)N(C)C(=O)[C@@H](NC(=O)[C@@H](NC)C(C)C)C(C)C (H-[NMeV]V[Dil][Dolaproine]-X1) | 211 nM (active)
CC[C@@]1(O)C(=O)OCc2c1cc1n(c2=O)Cc2cc3ccccc3nc2-1 | 334 nM (active)
CC[C@H](C)[C@@H]([C@@H](CC(=O)N1CCC[C@H]1[C@H](OC)[C@@H](C)C(=O)N[C@H](C)[C@@H](O)c1ccccc1)OC)N(C)C(=O)[C@@H](NC(=O)[C@H](C(C)C)N(C)C)C(C)C | 52.9 nM (active)
CC[C@H](C)[C@H](NC(=O)[C@H]1CCCCN1C)C(=O)N(C)[C@H](C[C@@H](OC(C)=O)c1nc(C(=O)N[C@@H](Cc2ccccc2)C[C@H](C)C(=O)O)cs1)C(C)C | 10.6 nM (active)
